The source of these data is PubChem BioAssay.

The other results are listed elsewhere or left out. Active and inactive are the calls of the source.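 Rule for the calls, unless noted: active = mean inhibition above about 50% when retested at one dose (limit read from the data); inactive = the rest.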

Chain of Sentrin-specific protease 7 (Homo sapiens) (Q9BQF6 706-1050 limits assumed): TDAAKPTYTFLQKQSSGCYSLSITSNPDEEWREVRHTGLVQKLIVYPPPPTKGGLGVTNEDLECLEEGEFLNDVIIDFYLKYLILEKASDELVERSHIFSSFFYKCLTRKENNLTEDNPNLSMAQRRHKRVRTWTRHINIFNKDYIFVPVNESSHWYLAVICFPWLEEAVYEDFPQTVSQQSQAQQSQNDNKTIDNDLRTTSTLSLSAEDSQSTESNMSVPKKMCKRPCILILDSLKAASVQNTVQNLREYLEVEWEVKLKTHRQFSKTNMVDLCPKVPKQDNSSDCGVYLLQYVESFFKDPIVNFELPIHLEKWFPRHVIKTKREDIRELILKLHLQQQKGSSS

The first assay addresses Sentrin-specific protease 7 (Homo sapiens) (UniProt Q9BQF6). Kind of assay: human SENP7 peptidase blockers, hit retest – biochemical, luminescence, single concentration, confirmation (AID 488917;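 active = mean inhibition above about 50% in the one-dose retest, limit read from the data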). As to conditions: recombinant SENP7, Z-RLRGG-aminoluciferin luminescence, 40 min; at 12.5 µM; stronger effect = higher value.
In the case of `O=C(c1ccc(F)cc1)n1c(=S)nc2ccccn21`, the inhibition – broadly, the drop in the measured response relative to a control, in per cent – was 50.1% (active).

In the case of `C=CCn1c(C)cc(C2=NNC(=NCC)SC2)c1C`, the inhibition was 8% (inactive).

Turning to `COc1ccc(C(=O)/C=C/Nc2ccccn2)cc1`, the inhibition was 102% (active).

The target of a further assay is Caspase-3 (Homo sapiens) (UniProt P42574). Kind of assay: human caspase-3 activity blockade, out-of-family – biochemical, single concentration, selectivity assay for SENP inhibitor project, confirmation (AID 488918;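 active = mean inhibition above about 50%, limit read from the data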;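 note: plate controls were enzyme with DMSO for no effect and wells without caspase-3 for full effect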). As to conditions: purified caspase-3, Z-DEVD-aminoluciferin luminescence, 60 min; at 12.5 µM; stronger effect = higher value.
Chain of Caspase-3 (Homo sapiens) (P42574 28-227 limits assumed): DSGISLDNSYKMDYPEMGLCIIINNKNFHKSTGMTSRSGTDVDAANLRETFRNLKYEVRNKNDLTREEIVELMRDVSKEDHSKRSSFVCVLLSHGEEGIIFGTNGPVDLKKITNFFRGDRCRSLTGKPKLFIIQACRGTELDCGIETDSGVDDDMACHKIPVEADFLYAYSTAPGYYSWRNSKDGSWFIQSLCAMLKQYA
On to `O=C(c1ccc(F)cc1)n1c(=S)nc2ccccn21`, for which the inhibition is 19.5% (inactive).

In the case of `C=CCn1c(C)cc(C2=NNC(=NCC)SC2)c1C`, the inhibition was 1.7% (inactive).

As for `COc1ccc(C(=O)/C=C/Nc2ccccn2)cc1`, the inhibition is 97% (active).

Test system in a further assay: not listed separately
As to the kind of experiment: Ultra-Glo luciferase signal interference – biochemical, single concentration, SENP8 reaction pre-completed, artefact control for SENP inhibitor project, confirmation (AID 488919).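 Note: plate controls were DMSO wells with completed reaction for no effect and substrate without enzyme for full effect.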 As to conditions: Pre-incubated SENP8/Z-RLRGG-aminoluciferin, luciferase luminescence interference; at 12.5 µM; stronger effect = higher value.
Regarding `O=C(c1ccc(F)cc1)n1c(=S)nc2ccccn21`, the inhibition is -9.8% (inactive).

Consider `C=CCn1c(C)cc(C2=NNC(=NCC)SC2)c1C`, for which the inhibition was -1% (inactive).

As for `COc1ccc(C(=O)/C=C/Nc2ccccn2)cc1`, the inhibition was 96.4% (active).

Test system in the next assay: not listed separately
Kind of assay: HIF-2a driven luciferase blockers, single dose – luminescence, 786-0 RCC cells, confirmation (AID 651580;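 active = mean inhibition across four replicates of at least 40 percent at the single tested concentration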). As to conditions: HIF-2a luciferase reporter luminescence, overnight, at 18.8 µM, stronger effect = higher value. A general note: A reporter such as luciferase makes a cellular process visible.
Take `C=CCn1c(C)cc(C2=NNC(=NCC)SC2)c1C`: the inhibition is 98.7% (active).

On to `O=C(CN1C(=O)c2ccccc2S1(=O)=O)N1CCc2ccccc21`, for which the inhibition was 94.3% (active).

As to `COc1ccc(C(=O)/C=C/Nc2ccccn2)cc1`, the inhibition was 80.7% (active).

Test system in a further assay: not listed separately
As to the kind of experiment: HIF-1a luciferase reporter signal reduction – MiaPaCa-2 cells, single concentration, counter-screen for HIF-2a inhibitor project, confirmation (AID 651589;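 active = mean inhibition of the reporter signal across four replicates at the single tested dose of 50% or more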). As to conditions: MiaPaCa-2 HIF-1a luciferase reporter, desferoxamine, overnight; at 18.8 µM; stronger effect = higher value.
For the molecule `C=CCn1c(C)cc(C2=NNC(=NCC)SC2)c1C`, the inhibition was 104% (active).

In the case of `O=C(CN1C(=O)c2ccccc2S1(=O)=O)N1CCc2ccccc21`, the inhibition was 96% (active).

`COc1ccc(C(=O)/C=C/Nc2ccccn2)cc1`: the inhibition was 79.7% (active).

In the next assay the target is Tumor necrosis factor receptor superfamily member 10B (Homo sapiens) (UniProt O14763). As to the kind of experiment: viability loss of caspase-8 NB7 cells with TRAIL – with/without TRAIL, luminescence panel, confirmation (AID 651596; in the data active = activity above about 50%). The note with it: NB7 neuroblastoma + caspase-8, TRAIL sensitization, NB7 Caspase-8, with TRAIL, mean of runs, at 10 µM, stronger effect = higher value.
Chain of Tumor necrosis factor receptor superfamily member 10B (Homo sapiens) (O14763 whole entry, looked up): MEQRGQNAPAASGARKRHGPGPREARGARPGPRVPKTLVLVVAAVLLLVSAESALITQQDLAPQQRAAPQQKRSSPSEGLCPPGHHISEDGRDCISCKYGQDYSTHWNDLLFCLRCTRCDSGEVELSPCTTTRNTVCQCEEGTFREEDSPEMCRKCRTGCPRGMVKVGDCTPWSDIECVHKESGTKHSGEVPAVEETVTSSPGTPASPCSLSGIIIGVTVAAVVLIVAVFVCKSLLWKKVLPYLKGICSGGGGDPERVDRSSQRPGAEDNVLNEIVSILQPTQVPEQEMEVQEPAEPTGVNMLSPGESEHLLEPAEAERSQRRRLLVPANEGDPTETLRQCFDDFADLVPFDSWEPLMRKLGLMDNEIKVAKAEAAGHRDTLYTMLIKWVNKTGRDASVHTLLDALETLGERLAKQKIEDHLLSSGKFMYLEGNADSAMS
For the molecule `C=CCn1c(C)cc(C2=NNC(=NCC)SC2)c1C`, the activity was determined as 93.8%.

As to `COc1ccc(C(=O)/C=C/Nc2ccccn2)cc1`, the activity worked out at 81.4%.

Regarding `O=C(O)c1ccc(N/N=C/c2cn(-c3ccccc3)nc2-c2cccs2)cc1`, the activity amounted to 77.9%.

Test system in the next assay: not listed separately
Described as above. The note with it: NB7 neuroblastoma + caspase-8, without TRAIL, NB7 Caspase-8, without TRAIL, mean of runs, at 10 µM.
As to `C=CCn1c(C)cc(C2=NNC(=NCC)SC2)c1C`, the activity was found to be 90.7%.

With `COc1ccc(C(=O)/C=C/Nc2ccccn2)cc1`, the activity was found to be 68.6%.

As to `O=C(O)c1ccc(N/N=C/c2cn(-c3ccccc3)nc2-c2cccs2)cc1`, the activity was 73.7%.
